Among all 53,000 sequences or so, about 3,700 (7%) were called active.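 How the source made its calls: active means gene knockdowns whose robust z-score for IL-1 alpha signal is at least 2 or at most -2, so actives lie on both sides; inactive means the rest.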 Shown is part of a subset that was picked to be rich in actives.
Experiment: Components of the Cytosolic LPS Sensing Pathway: Gene Identification via Genome-wide siRNA Screen
Conditions: RAW264.7 macrophages, IL-1a HTRF, actives lie on both sides, screened at 100 nM (by protocol), cells primed 5 h with Pam3CSK4 first
Excerpt: Non-canonical inflammasome activation by cytosolic LPS is a critical component of the host response to Gram-negative bacterial infection, however we lack a comprehensive understanding of the cellular processes that control this pathway. Here we describe a genome-wide siRNA screen to identify genes regulating the mouse macrophage IL-1 alpha response to cytosolic LPS.
RAW264.7 cells were maintained in complete DMEM media, comprising DMEM with 4.5 g/L glucose, 10% FBS (Gemini Bio-Products, West Sacramento, CA), 2 mM Glutamine (Lonza) and 20 mM HEPES (Lonza), hereafter complete DMEM.
The RNAi screen was conducted in 384-well format using the Ambion Silencer Mouse Genome siRNA Library (#4391425), which consists of three unique, nonoverlapping, nonpooled siRNAs for each of 17,000 gene targets. siRNA reagents ([…]) were stamped into 384-well white flat-bottom microplates (Corning, 3570) using a Velocity11 VPrep liquid handling system (Agilent) integrated into a BioCel robotic platform (Agilent) in columns 1-22, leaving columns 23-24 empty for negative (Ambion, Negative control #1) and positive (mouse Casp4) controls, respectively. The median value of each plate's negative control column was used to normalize sample wells, and the positive control was used to assess transfection efficiency and assay performance.
Lipofectamine RNAiMAX Transfection Reagent ([…]; Invitrogen) was added in […] serum-free, antibiotic-free media to plate wells using a Thermo Scientific Matrix WellMate and Microplate Stacker. Plates were incubated for 45 min at room temperature to allow for the sufficient formation of siRNA-lipid complexes. Cells were seeded at a density of 1x10^4 cells per well in 20 microL media containing 20% (vol/vol) FBS without antibiotics. The final concentration of siRNA in each well was 100 nM. Cells were cultured for 48h at 37 degrees C in 5% CO2 before addition of […] of TLR ligand Pam3CSK4 for 5 hours. The medium was then removed, replaced with […] growth media and cell were transfected with […] of LipidA and TransIT-TKO (Mirus) for 24 hour. At the end of the LipidA treatment, […] of supernatant was transferred to a 384 Greiner Bio-one non-binding low volume plate and […] of IL-1a HTRF reagent (Cisbio, 62MIL1APEH) was added and incubated at room temperature overnight. The plates were read on an EnVision plate reader (PerkinElmer). Cell viability was measured by adding 20ul Cell Titer Glo to the original plate and running a luminescence read on the EnVision. The quantified IL-1a signal for each siRNA gene-targeted well was divided by the median of the negative control wells and multiplied by 100 to achieve a negative control normalized value for each well/siRNA. This normalized value was then used to generate a robust z-score by first taking the log of each value and then by subtracting the median and dividing by the […].

Sequence | z-score
GCCCUUUCAUCAAUAAUGUTT against Slc12a7 | -0.113 (inactive)
GGAUUUGACCAGUAUAAGUTT against Ptgs2 | -1.05 (inactive)
GGUGACUACUACAGGAAACTT against Hps1 | 2.3 (active)
GGACUUGAAAGAUAAAUAGTT against Crx | 0.163 (inactive)
UGUCAACUGACUGUAGUAATT against Zmynd12 | 1.66 (inactive)
GCUACACCCUCUGUGAGUUTT against Csrnp2 | -2.07 (active)
CCCAAAUACCUACCAUCUCTT against Slc4a9 | -0.44 (inactive)
GGGUUUUCUCAUUGUCUUUTT against Rce1 | -1.91 (inactive)
GGAGCAACACUUGCGUACUTT against Ccnq | 1.32 (inactive)
CCGAAGUUCACCCUAAAGGTT against Lmna | -0.485 (inactive)
CGGUAUCUACAUCAUAAACTT against Rpsa | 0.172 (inactive)
GGAAAGAUUCAAAGAACCUTT against Rpia | 1.45 (inactive)
CGAUCGAAAUCAAGUCGAUTT against Septin9 | 0.415 (inactive)
CGACCUGUGGGAAGAUAUUTT against Apoa5 | -0.992 (inactive)
GGCUCUCUGGCUUACUAAGTT against Mrpl37 | 1.09 (inactive)
CGUGUGUUUUACCCUAAAATT against Zfp947 | 0.404 (inactive)
GGAACUGCCAUUGUAUGGGTT against Myo1g | -0.568 (inactive)
GCCACACUUAAGUCAGACCTT against Tprn | 0.597 (inactive)
GGUCUUCGAAACACAGCUGTT against Exoc3l2 | -0.402 (inactive)
GCUUUUGGUACAGGAUGCCTT against 5830411N06Rik | -2.68 (active)
GCGAUUCUGUUGUUAGCUUTT against Rln1 | 0.134 (inactive)
GCUACUCUUUGUCUCAUGUTT against Hexb | -0.826 (inactive)

Sequence | z-score
GGCUUCAUUUACUGUAACGTT against Flrt3 | -0.12 (inactive)
GGUCAUGCUGAUCAGCGACTT against Itfg2 | -0.564 (inactive)
CCGUCGUACACAAUCUUACTT against Fgfr4 | -0.512 (inactive)
GGCUCAGAAGAAAAUGGAUTT against Kcnk4 | 0.166 (inactive)
GGAAUUGGUUCAGAAAUAUTT against Rtn4 | 3.09 (active)
GGUACAAGAUAUUGUGAAATT against Fgd3 | 0.0612 (inactive)
UCAACAGGGCUGAUAUCCCTT against Acsl5 | -1.61 (inactive)
GGACAGACAAAUACAAGAGTT against Tmco1 | 0.428 (inactive)
CCCUGGUUGUUUGUAGAGUTT against Armt1 | 2.38 (active)
GGAAGCACUCAGUGCUCUGTT against Igfbp6 | 2.06 (active)
GGAGUGAUAGUCAUCAAUGTT against Olfr357 | -0.464 (inactive)
GGGCAUUCAGCAGUUACAGTT against Lrriq4 | 0.521 (inactive)
GGUUCUCUAACAGAACUUUTT against Zc3h6 | 0.768 (inactive)
GGAAGUGGUCCACCUGAUCTT against Mms19 | -0.324 (inactive)
CGUUUUGUACAGAUAUACUTT against Fam3b | -0.571 (inactive)
GGAUGAGGAAAACUUCCAGTT against Mup5 | 2.61 (active)
CCUAUGUUUUAGCAAGCAGTT against Acyp2 | 0.758 (inactive)
GCCUGAUGUUGUUUCCAAATT against Lias | 2.67 (active)
GGUUUCUUUGCCUACCCAGTT against Prrc2b | -1.13 (inactive)
GGAACAAGGCUUUUUCCACTT against Olfr481 | 0.566 (inactive)
GCAUCACUGCCACAGUGCATT against Olfr159 | -0.133 (inactive)
CCUGAAGCCUCAAUACACATT against Ugt1a1 | 0.967 (inactive)

Sequence | z-score
GGAUGAAAGUUGUAUGUAUTT against Ctsk | -0.606 (inactive)
GGAACGUAUACCUAUACCCTT against Huwe1 | -0.263 (inactive)
GGUCGGUGUUUUAUCUGCUTT against Slc17a9 | -3.2 (active)
GGAAAUACAGAACACAAGCTT against Plekhm3 | 2.04 (active)
CGAUGUUUUCAUGAACGACTT against Tctex1d2 | 0.738 (inactive)
GGUCACACUUUCUUUGGAATT against Tcf25 | 0.775 (inactive)
CCUUAUAACUCUUACGUUUTT against Naa50 | -0.169 (inactive)
GGGAAGGCACACCAUAGAATT against Zfp369 | 1.11 (inactive)
GGGAAAUGGAGGAUAAUUATT against Zmat1 | -0.172 (inactive)
GGGAUGCAUCAAAAUACAATT against Pdk3 | 4.82 (active)
CGGAUAUGAGAUGAGAAUGTT against Morn4 | -2.4 (active)
GGGUUUUGAAAGAGGAAAATT against Osbpl8 | 1.52 (inactive)
GGACGGUAGCCAUAUUAAUTT against Spink2 | -0.385 (inactive)
GCAAACUGCCCUCUUUGUGTT against Olfr1024 | 2.54 (active)
GCUAGUUUCCGUCGCUUUGTT against Cpeb4 | 0.555 (inactive)
GGAACACUGUGAGAACAAGTT against Peak1 | 0.124 (inactive)
GGAUGGUUACUAUCAGACUTT against Exoc3 | 0.187 (inactive)
CGGCUCGUACACAUGUGAATT against Creld2 | 0.199 (inactive)
CGAACACUAAGCUUUGAUATT against Rab11fip2 | -0.493 (inactive)
GGAGAAGGAGAUGUCCAAUTT against Guca2b | 0.777 (inactive)
GGCUAUCCUCUUUUACCAUTT against Dele1 | -0.374 (inactive)
GCUCAUGUUGCACUGGAAATT against Ulbp1 | 1.22 (inactive)

Sequence | z-score
GGUGGUUACCAUCUUACUUTT against Trhr | 0.532 (inactive)
GGACAAGAAGGAAAAGAAATT against Brd4 | -3.25 (active)
GGUUCUGAACCAGCUGGAGTT against Chd3 | 2.72 (active)
GGUUAAGGAUGCUCAAGUATT against Krt20 | -0.187 (inactive)
GGAGGAACUGGAUUCUUACTT against Eps8l3 | -0.348 (inactive)
CCACUGGUUCACCUAUAAUTT against Psma5 | 0.092 (inactive)
GGGUGAUUUCUAUUCACUATT against Pam | -0.633 (inactive)
CCUCAUAAAUUCACUCUCCTT against Bpifa2 | 0.984 (inactive)
GGUUCUAAUAAAAAUCGGUTT against Pcdhb1 | 0.659 (inactive)
GGCUUGGAUUUUGAAAUACTT against Srcin1 | -0.792 (inactive)
GGUACGAGAACAACUGACUTT against Acot3 | 0.269 (inactive)
CCAAGUCUUGUAGUGGAGUTT against Vdac3 | -0.269 (inactive)
CCCAGUAUCAGACUAUCAUTT against Inpp4a | -0.178 (inactive)
GCAAAACCCAACAACUCUGTT against Lig3 | 1.05 (inactive)
CGUAUUCCAUGGUUUCCUATT against Whrn | 0.111 (inactive)
GGCUGUGGAUUUCUCUCUGTT against Kng1 | -0.334 (inactive)
GCCACACGACAUGUGAUUCTT against C2cd4c | -0.0403 (inactive)
GGUUGUUGUGACCUUCCUGTT against Bod1 | -2.65 (active)
GGAUUCUGAGUGUACGUUUTT against Zfp28 | 0.0227 (inactive)
UGGCCACGACCCUGAACUUTT against Ghrhr | 0.56 (inactive)
GGGAGUUAUAUAAAUGCAUTT against Taf7l | -1.13 (inactive)
GUAUUGGAUACGAAGCAGATT against Defb2 | -0.154 (inactive)

Sequence | z-score
GCUUAGACAACGACAUUUCTT against Mcoln3 | 2.04 (active)
CCUCGUAGGGCCUAUGGUATT against Cyth4 | -2.17 (active)
GGCCAACAAUAUAAAAGACTT against Pus3 | -0.641 (inactive)
CCCUUCUUCGGGUUUUAACTT against Kcna3 | 3.08 (active)
GGCUACAUGAGCUGGAGAATT against Insr | 2.71 (active)
GGCAGUUAUUUCUAUCUUATT against 1700018F24Rik | 0.683 (inactive)
GGGACACUGUGUCCCUUCUTT against Tmem189 | -0.0937 (inactive)
GGAUGUACAUUCUACCUAUTT against Bap1 | -0.239 (inactive)
GGAUUUCAACAGACAGGUGTT against Paip2b | 0.877 (inactive)
GGUACAGGAAACUCAAAUATT against Lrrc4 | 0.318 (inactive)
GCCUUUCUGAGGGAUUUUGTT against Eif1ad | -1.81 (inactive)
GCUAUCUCUGCUAAUAAAGTT against Col6a1 | -0.203 (inactive)
GGUAGAAGAGUCUGAUCAUTT against Sfrp1 | -0.0589 (inactive)
GGAAGCUUCAAGCCAUGGUTT against Creb3 | -0.919 (inactive)
GGAAACUUUUGGAAGACUATT against Jmjd6 | 2.02 (active)
GGAGAGAAUCAGAGAGAACTT against Akr1c18 | 0.276 (inactive)
GGAAGAAGAUCACCAUCAUTT against Ifi204 | -2.64 (active)
CCAUAUGUAGCUAUGGUUATT against Cul2 | 0.741 (inactive)
CCUUGGCCAAUCUCCACAATT against Ptpmt1 | -0.485 (inactive)
GCAGAUCGCAAAAGAUCCUTT against Nppa | 0.69 (inactive)
